Data taken from ChEMBL document CHEMBL3988442, “University of Dundee, Small-Polar-MMV Screening Library” (2021).
Screen size: about 48,000 compounds; about 13,000 (27%) showed an effect of 50% or more. The list shows a part of the results.

System: Wolbachia pipientis
Experiment: Anti-Wolbachia Cell-Based Screen
Format: functional
Design: scale not given: in the data most compounds retested in dose-response had high values
Conditions: 5 µM

Compound | Percent Effect [%]
CN(C)c1ccc(-c2ccnc3c2ccn3C)nn1 | -43.13
CS(=O)(=O)c1ccc(CN2CCCCC2c2cccc(F)c2)cc1 (configuration not stated) | 5.873
Cc1cc(C(N)=O)ccc1NC(=O)c1nc(N2CCCC2)ncc1Cl | -12.29
CN1CCN([C@@H]2CN(C(=O)c3cc4ccc(F)cc4[nH]3)C[C@H]2O)CC1 | 68.22
O=C1CC(Cc2ccc(NC(=O)c3cccc(F)c3)cc2)C(=O)N1 (configuration not stated) | -11.36
Cn1c(-c2ccccc2)nn(CCNS(=O)(=O)c2ccccc2Cl)c1=O | -1.369
CN(C)S(=O)(=O)NCC(O)c1cc2ccccc2s1 (configuration not stated) | -1.975
CN(Cc1nc(-c2cccnc2)no1)C(=O)c1cnc2n1CCCC2 | -9.583
Cc1noc(-c2ccc(N3CCC[C@H]3CO)nc2)n1 | 4.962
Cc1ncnc2c1CCN(C(=O)c1ccncc1F)CC2.O=C(O)C(F)(F)F | -20.75
CCC(C)Oc1ccc(CNCCNS(C)(=O)=O)cc1Cl (configuration not stated) | 97.61
COc1ccc(CN(C)[C@@H]2CN(C(=O)c3cncs3)C[C@H]2O)cc1 | 107.9
Cc1noc(C)c1CN1CCc2cnn(C)c2C1COCC1CC1.O=C(O)C(F)(F)F.O=C(O)C(F)(F)F (configuration not stated) | -11.43
CC(C)CCn1nc2ccc(S(=O)(=O)N3CCOCC3)cn2c1=O | 120.3
O=C(NC1CCCN(c2ccc(OC(F)F)cc2)C1)c1cc[nH]n1 (configuration not stated) | 14.46
COCC(=O)N1CCC(C(=O)N(C)CCCc2nccn2C)CC1 | -11.58
OCc1ccc(N2CCN(c3ncccn3)CC2)c(F)c1 | 10.85
CN1CCCC2(C1)CN(C(=O)C1CCCCC1)CCO2 (configuration not stated) | -29.79
Cc1c(C(=O)NCC(C)(C)S(C)(=O)=O)cccc1-c1ccccn1 | 90.41
O=C(C1CCCC1)N1CCOc2cccc(F)c21 | 1.761
CC(=O)N1CCO[C@@H]2CN(S(=O)(=O)c3ccc(F)cc3)CC[C@@H]2C1 | 115.5
COc1ccccc1C1CCN(C(=O)c2ncccc2OC(C)C)C1 (configuration not stated) | 1.547
Cc1nccn1-c1cc(CNC(=O)CCNC(=O)OC(C)(C)C)ccn1 | -3.866
CSCCCN1CCc2nc(N(C)C)nc(N3CCC(O)CC3)c2C1 | 3.21

Compound | Percent Effect [%]
O=C(NCCC1=CCCCC1)c1cc(-c2ccc(O)cc2)n[nH]1 | 12.27
N#Cc1cccnc1N1CCCC(CO)(Cc2ccc(F)cc2)C1 (configuration not stated) | -22.45
Cn1cc(C2=NOC(C(=O)NC3(c4ccccc4F)CCCC3)C2)cn1 (configuration not stated) | 111.1
CCC1CN(C(=O)COc2ccc(NC(C)=O)cc2)CCO1 (configuration not stated) | -18.64
O=C(c1ccoc1)N1CCc2c(COCc3ccncc3)cncc2C1 | -1.129
COc1ccc(CCNC(=O)Nc2cc(C)nn2C)cc1 | -34.88
CCC1CN(CC(=O)NC2(C#N)CCCC2)CCN1CCOC (configuration not stated) | 2.566
CCOCC1CN(C(=O)c2ccoc2C)Cc2cnn(C)c21 (configuration not stated) | 98.5
Cc1cc(CNCC2(O)CCCN(CCCc3ccccc3)C2=O)n[nH]1 (configuration not stated) | 11
O=C(O)[C@@H]1CN(Cc2cc3c(cc2Cl)OCO3)C[C@H]1C1CC1 | -1.718
COCCn1ccc2c(C(=O)Nc3nc4c(s3)CCC4)cccc21 | 149.9
CCc1cnc(CN(C)C(=O)NC2CCN(c3ccccc3)C2)s1 (configuration not stated) | 0.02013
O=C(O)c1cc(S(=O)(=O)N2CCOc3ccccc32)ccc1F | 8.076
CCc1ccc(NS(=O)(=O)CC2=NC(=O)n3cccc3C2=O)cc1 | 11.57
Cc1csc(C(=O)N2CCCC(c3[nH]ncc3S(C)(=O)=O)C2)c1 (configuration not stated) | 97.17
COc1cccc2c1OCC(C(=O)N1CCSCC1)C2 (configuration not stated) | -0.8492
CS(=O)(=O)CCC(=O)Nc1cc(F)ccc1OCC1CCCO1 (configuration not stated) | 92.36
O=C1NCCCCC1NS(=O)(=O)N1CCCCCC1 (configuration not stated) | 41.49
Cc1ccccc1C(=O)N1CCOC(c2ncc(CN(C)C)[nH]2)C1 (configuration not stated) | 53.49
c1ccc(CCN2CCCC(c3ccnc4nccn34)C2)cc1 (configuration not stated) | 130.1
Cn1cc(C[C@H]2[C@@H](O)CCN2C(=O)C2CCC2)cn1 | -13.15
Cc1ccc(C(=O)NCC(C)Cn2cccn2)c(=O)[nH]1 (configuration not stated) | -11.2
Cc1ccc2c(n1)N(CCN(C)C)CCN(C(=O)c1ccsc1)C2 | -6.316
CCc1nc(CN2CCOC(CNc3cccnn3)C2)cs1 (configuration not stated) | 75.15

Compound | Percent Effect [%]
Cc1cccc(Nc2ccc(C3CCN(Cc4ncc[nH]4)CC3)nc2)n1 | 108.6
Cc1occc1C(=O)N1CCC2(CCCN(CC3CCC3)C2=O)C1 (configuration not stated) | -0.1295
CCCS(=O)(=O)N1CCC(NCc2c(C)nn(C)c2OC)CC1 | -2.561
CC(C)C(=O)NCCNC(=O)C(C)OCC(F)(F)F (configuration not stated) | 2.033
COc1ccc2nnc(CCC(=O)Nc3nc4c(s3)CCCC4)n2n1 | 139.1
CC(C)(C)c1nc(CN2CCC3(CCCO3)CCC2=O)no1 (configuration not stated) | -4.31
CCCNC(=O)c1cc2c(s1)CCN2C(=O)c1ccccc1 | 88.89
CN(C)c1nc(CNC(=O)NC2CCc3ccccc32)cs1 (configuration not stated) | 14.75
CCOCCN1CCn2c(C)nnc2C1 | 4.517
COCCC(=O)N1CCCC1c1nc(O)cc(-c2ccccn2)n1 (configuration not stated) | 100.3
CCCc1nc(NCCCO)c2c(n1)c(C)nn2CC | 2.078
Cc1ccc(CN2C[C@H](N3CCOCC3)[C@@H]3OCCC[C@@H]32)o1.O=C(O)C(F)(F)F.O=C(O)C(F)(F)F | -1.951
Cc1cn[nH]c1C1COCCN1C(=O)c1cc(F)ccc1F (configuration not stated) | 95.39
Cc1ncsc1C(=O)NC1CCN(CC(=O)N(C)C(C)(C)C#N)CC1 | -1.04
O=C(NC1(C(=O)NC2CCCC2)CCCC1)c1ccc2[nH]ncc2c1 | 2.222
Cc1cc(C2CCCN2C(=O)NCc2cccc(F)c2)on1 (configuration not stated) | -2.715
Cc1cnccc1-n1nc(C(C)C)nc1CCc1cnccn1 | -10.93
NC(=O)C1CCN(Cn2nc(-c3ccccc3)oc2=O)CC1 | -3.823
CC(C)c1nn2c(-c3cnn(C)c3)nnc2s1 | 112.2
CN(c1ccc(C(N)=O)nn1)C1CCC1 | 4.967
Cn1nnc2c1C(COCC1CC1)CN(C(=O)Cc1ccccn1)C2 (configuration not stated) | 3.096
COc1ccnc(N2CCCN(C(=O)CCc3cnn(C)c3)CC2)n1 | -25.81
CCS(=O)(=O)N1CCC2(CCN(Cc3ccc(C)o3)C2)C1 (configuration not stated) | -25.86
Cc1cccc(OCCC(=O)N(C)CC(C)C#N)c1C (configuration not stated) | 20.16
